Reference: PubChem BioAssay (NCI)
This is part of a sample that, as a whole, favours compounds with a hit. Of some 83,000 tested, about 20% had one in any assay.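 Growth was measured after 48 h exposure to one concentration of compound in 96-well plates. Values under 10 count as active.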 A number with no mark means an inactive call. Activity calls are given as the source filed them.

Key:
Assay in all cases: NCI-60 one-dose screen, 48 h (100 = growth as untreated, 0 = no growth, -100 = all killed)
Details in all cases: 10 µM unless noted
[1] = system: NCI-H23 lung
[2] = system: NCI-H226 lung
[3] = system: NCI-H322M lung
[4] = system: HOP-62 NSCLC
[5] = system: NCI-H460 lung
[6] = system: HOP-92 NSCLC
[7] = system: NCI-H522 lung
[8] = system: A549/ATCC NSCLC
[9] = system: 786-0 renal
[10] = system: COLO 205 colon

Row | SMILES | growth [1] | growth [2] | growth [3] | growth [4] | growth [5] | growth [6] | growth [7] | growth [8] | growth [9] | growth [10]
1 | OCCNC(=S)Nc1ccc(-c2nc(N3C[C@H]4CC[C@@H](C3)O4)c3cccn3n2)cc1 | 17.4% | 0.203% (active) | 19.3% | -14.3% (active) | 11% | -21.2% (active) | 13.3% | -1.6% (active) | 1.86% (active) | -8.64% (active)
2 | COC(=O)CCCNc1c(-c2c(O)c(O)cc3c(O)c(-c4c(C)cc5c(-c6nc7ccccn7c6NCCCC(=O)OC)c(O)c(O)cc5c4O)c(C)cc23)nc2ccccn12 | 6.48% (active) | 64.8% | 93.2% | 37.1% | 6.59% (active) | 55.3% | 1.98% (active) | 23.4% | 67.6% | 87%
3 | CCCCN1CCCC[C@@H]1C(=O)N[C@H](C(=O)N(C)[C@H](CCc1nc(C(=O)N[C@@H](Cc2ccccc2)C[C@H](C)C(=O)OC)cs1)C(C)C)C(C)C | 59.7% | 80.6% | 75.6% | 80.8% | 94.6% | 18.8% | 49.6% | 81.8% | 77.4% | 63.5%
4 | COc1ccc(C2OC(c3cc(-c4cc5ccccc5o4)nn3-c3ccccc3)=NN2C(C)=O)cc1 (stereo not given) | 92.5% | 91% | 97.9% | 91.4% | 104% | 74.1% | 83.4% | 102% | 92.9% | 103%
5 | COc1ccc(C2CC(=O)c3c(O)c(OC)c(OC)c(OC)c3O2)cc1O (stereo not given) | 33.8% | 89.2% | 44.3% | 61.9% | 3.01% (active) | 79.5% | 13.1% | 28.7% | 49% | 67.3%
6 | N[C@@H]1CCCN(c2c(/C=C3\SC(=O)NC3=O)cccc2-c2ccccc2)C1 | 66% | 59.1% | 64.3% | 1.79% (active) | 75.9% | 27.9% | 49.7% | 52.6% | 82.8% | 45.4%
7 | COc1cccc2cc(-c3nc(C4CCC(C(=O)O)CC4)n4ncnc(N)c34)[nH]c12 (stereo not given) | 7.94% (active) | 7.69% (active) | 9.76% (active) | -10% (active) | 11.1% | -14.5% (active) | -1.72% (active) | 5.25% (active) | -5.64% (active) | 1.83% (active)
8 | CC(=O)C1=C(C)NC(SCc2nnc(-c3ccc(C)cc3)o2)=NC1c1ccc(F)cc1 (stereo not given) | 95.2% | 89.6% | 92.8% | 95.2% | 106% | 96.4% | 85.9% | 91.2% | 84.6% | 115%
9 | O=C(COc1cccc(/C=C2\Cc3ccc(Cl)cc3C2=O)c1)Nc1nccs1 | 78.5% | 86.1% | 96.9% | 96.5% | 89.2% | 77.2% | 2.66% (active) | 88.7% | 98.5% | 113%
10 | Cc1c(N)ccc(-c2ccc(N)c(C)c2S(=O)(=O)O)c1S(=O)(=O)O | 98% | 111% | 108% | 107% | 112% | 86.1% | 101% | 117% | 106% | 111%
11 | CN[C@@H]1C[C@H]2O[C@@](C)([C@@H]1OC)n1c3ccccc3c3c4c(c5c6ccccc6n2c5c31)C(=O)N[C@H]4O | -48.8% (active) | -47.1% (active) | -25.8% (active) | -60.8% (active) | -63.7% (active) | -9.92% (active) | -37.2% (active) | -36.8% (active) | -87.5% (active) | -80.8% (active)
12 | CO[C@H]1C[C@@H]2CC[C@@H](C)[C@@](O)(O2)C(=O)C(=O)N2CCCC[C@H]2C(=O)O[C@H]([C@H](C)C[C@@H]2CC[C@@H](OC(=O)C(C)(CO)CO)[C@H](OC)C2)CC(=O)[C@H](C)/C=C(\C)[C@@H](O)[C@@H](OC)C(=O)[C@H](C)C[C@H](C)\C=C/C=C/C=C/1C | 44.4% | 34.3% | 38.5% | 21.8% | 22.6% | 9.36% (active) | 22.7% | 22% | 26.2% | 28.5%
13 | COc1cc2nc(Nc3cccc(Cl)c3)nc(N)c2cc1OC | 88.2% | 90.3% | 89.7% | 106% | 66.9% | 40.6% | 101% | 73.4% | 62% | -60.1% (active)
